We go through eleven molecules from PubChem BioAssay AID493215 (National Center for Advancing Translational Sciences (NCATS), 2011).

Inconclusive results are not listed. Active and inactive are the calls of the source. Calls come from the whole dose curve; as a rule, active = well fitted inhibition curve with a large enough effect; inconclusive = small, poorly fitted or top-dose-only effect; inactive = flat fitted curve, though single readings scatter.

Chain of Cruzipain (Trypanosoma cruzi) (P25779 123-467 limits assumed): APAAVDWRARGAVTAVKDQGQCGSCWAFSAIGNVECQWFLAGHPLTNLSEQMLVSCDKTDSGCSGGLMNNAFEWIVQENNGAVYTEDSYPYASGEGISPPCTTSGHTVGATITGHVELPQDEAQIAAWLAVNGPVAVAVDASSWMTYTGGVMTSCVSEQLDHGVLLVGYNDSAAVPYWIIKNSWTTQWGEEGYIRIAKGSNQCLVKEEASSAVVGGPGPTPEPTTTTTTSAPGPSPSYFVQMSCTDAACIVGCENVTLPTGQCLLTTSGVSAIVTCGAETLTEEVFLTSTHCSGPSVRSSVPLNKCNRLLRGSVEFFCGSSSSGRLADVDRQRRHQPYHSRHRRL

The target in the assay is Cruzipain (Trypanosoma cruzi) (UniProt P25779). The assay can be described thus: Inhibitors of Cruzain: Benzimidazole Series - Round 1. The following applies: purified cruzain, Z-FR-AMC fluorogenic cleavage; series mostly up to 57.1 µM; activity change, negative = inhibition: at the top concentration. On the procedure:
Cruzain is a cysteine protease from the tropical parasite Trypanosoma cruzi. This assay protocol is for an initial exploratory first round of benzimidazole-based inhibitors. Cruzain was assayed by the use of fluorogenic coumarin-based substrate Z-FR-AMC: proteolytic cleavage releases AMC, whose fluorescence is measured at 360 nm excitation and 450 nm emission. Purified cruzain was supplied by the labs of Prof. James McKerrow and Brian Shoichet, UC San Francisco. This assay had 0.01% Triton X-100 concentration.
See following references for additional details:
Assay Provider: Shoichet, Brian; University of California, San Fancisco
Screening Center PI: Austin, C.P.
Screening Center: NIH Chemical Genomics Center [NCGC]
Buffer: 100 mM Sodium Acetate, pH 5.5, 5 mM DTT, Triton X-100 concentration: 0.01%.
Buffer in columns 3 and 4 as negative control (no enzyme).
Substrate solution: 2 uM final concentration of Z-FR-AMC (catalog number I-1160, Bachem) dispensed throughout the plate.
Enzyme: 1.5 nM Cruzain final concentration in columns 1, 2, 5-48. Column 1 is neutral (100% activity). Column 2 contained titration of covalent inhibitor K11777, starting concentration 1 mM, then 1:2 dilution in duplicate).
Three uL of enzyme or buffer were dispensed to 1536-well Greiner black solid bottom plates. Compounds and controls (23 nL) were transferred via Kalypsys PinTool. The plates were incubated for 15 min at room temperature, and then 1 uL of substrate solution was added to start the reaction. The plates were immediately transferred to and read 4 times every 30 seconds for 2 min on ViewLux High-throughput CCD imager (Perkin-Elmer) using 360 nm excitation and 450 nm emission fluorescence protocol. The fluorescence intensity difference between the third and the first time points (time lapse of 60 seconds) was used to compute reaction progress.
For `O=C(Cc1nnc(-c2nc3ccccc3[nH]2)o1)Nc1cc(C(F)(F)F)ccc1Cl`, the “activity change, negative = inhibition” value was 4.58% (inactive). Consider `O=C(COc1ccccc1Br)NCCc1nc2ccccc2[nH]1`, for which the Potency is 3.63 µM (active). On to `O=C(NNC(=O)c1nc2ccccc2[nH]1)OCc1ccccc1`, for which the “activity change, negative = inhibition” value was -7.65% (inactive). With `CC(C)(C)OC(=O)NCc1nnc(-c2nc3ccccc3[nH]2)o1`, the “activity change, negative = inhibition” value is -4.26% (inactive). With `O=C(NCCc1nc2ccccc2n1CCO)C1CCCCC1`, the Potency is 6.46 µM (active).

As to `Cc1ccc(C)c(OCCn2c(CCNC(=O)C3CCCCC3)nc3ccccc32)c1`, the Potency is 1.62 µM (active). Turning to `O=C(NCc1nnc(-c2nc3ccccc3[nH]2)o1)C1CCCCC1`, the “activity change, negative = inhibition” value is 10.7% (inactive).

With `O=C(COc1ccc(F)cc1)NCCc1nc2ccccc2[nH]1`, the Potency is 4.08 µM (active). Turning to `CC(C)(C)OC(=O)Cc1nnc(-c2nc3ccccc3[nH]2)o1`, the “activity change, negative = inhibition” value is -0.371% (inactive). Take `Cc1ccc(C)c(OCCn2c(CCNC(=O)COc3ccc(F)cc3)nc3ccccc32)c1`: the Potency was 9.13 µM (active).

For the molecule `CC(C)(C)OC(=O)NCC(=O)NNC(=O)c1nc2ccccc2[nH]1`, the “activity change, negative = inhibition” value is 2.49% (inactive).
